From PubChem BioAssay AID1347043 (National Center for Advancing Translational Sciences (NCATS), 2019)
In all, about 76,000 compounds went through this assay and about 1,900 (2.5%) were called active. Inconclusive results (about 5%) are left out. Calls come from the whole dose curve; as a rule, active = well fitted inhibition curve with a large enough effect; inconclusive = small, poorly fitted or top-dose-only effect; inactive = flat fitted curve, though single readings scatter. Many of the other results were omitted from the sample, so actives are more common in it than they were.

target: Luciferin 4-monooxygenase (Photinus pyralis) (UniProt P08659); assay: Firefly luciferase inhibition profiling of diverse chemical library using quantitative high-throughput screening; note: nearly all actives have a fitted effect of over 65% in size; details: purified P. pyralis luciferase, luminescence, biochemical; series mostly up to 115 µM; activity change, negative = inhibition: at the top concentration
Sequence (P08659 whole entry, looked up): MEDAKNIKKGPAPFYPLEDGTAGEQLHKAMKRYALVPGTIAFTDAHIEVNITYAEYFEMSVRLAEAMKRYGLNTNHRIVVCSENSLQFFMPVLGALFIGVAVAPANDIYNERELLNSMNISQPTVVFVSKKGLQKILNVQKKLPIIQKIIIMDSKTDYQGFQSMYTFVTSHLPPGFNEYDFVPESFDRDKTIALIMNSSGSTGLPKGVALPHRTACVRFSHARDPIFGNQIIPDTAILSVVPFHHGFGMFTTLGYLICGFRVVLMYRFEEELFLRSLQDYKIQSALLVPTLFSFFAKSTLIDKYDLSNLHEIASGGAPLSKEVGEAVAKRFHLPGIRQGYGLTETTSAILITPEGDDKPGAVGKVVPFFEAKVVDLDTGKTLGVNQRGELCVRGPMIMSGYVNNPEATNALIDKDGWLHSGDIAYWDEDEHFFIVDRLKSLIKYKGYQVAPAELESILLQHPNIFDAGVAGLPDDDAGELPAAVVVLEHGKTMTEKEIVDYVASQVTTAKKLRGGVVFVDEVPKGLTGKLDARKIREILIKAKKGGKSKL
From the text: Firefly (Photinus pyralis) luciferase is one of the most commonly used transcriptional reporters for a number of reasons. It is considered one of the more dynamically responsive reporters - that is, responsive to changes in reporter transcription - as it requires no post-translational modifications and is enzymatically active directly after protein synthesis (Wood, 1998). Additionally, the half-life of the luciferase protein is short relative to other reporter-gene products (Wood, 1995). Whereas reporters with long half-lives potentially allow for increased signal due to accumulation of reporter-gene product, once accumulated in the cell, dynamic changes in reporter-gene expression may be difficult to detect(Fan and Wood, 2007; Almond et al., 2004). It has been shown that wild-type P. pyralis luciferase has a half-life of approximately four hours in mammalian cells (Thompson et al., 1991). Firefly luciferase reporter-gene assays are also generally considered one of the most sensitive assay types (Wood, 1995; Wood, 1998). Although light produced in a bioluminescence reaction is of lower intensity than that produced during fluorescence emission, this is offset by little to no background light inherent to luminescent assays. Thus the luciferase reporter can be expressed at much lower levels than fluorescent proteins while still providing robust signal. However, it was initially observed, in 1991, by Thompson et al., that compounds that resemble the substrates of firefly luciferase (FLuc) can act as competitive inhibitors of the enzyme, and that these compounds, upon interaction with luciferase in the cell, can actually stabilize the protein and increase its half-life. Accumulated intracellular FLuc protein can be measured as an increase in luminescence signal, upon addition of detection reagents (which contain high concentrations of FLuc substrates) commonly used in high-throughput screening. In cell-based reporter gene assays that use FLuc as the reporter gene to quantitate the potential influence of a given compound against the target biology, this apparent increase in luminescence can mistakenly be interpreted as identification of a compound that is active against the target of interest. FLuc inhibitory compounds that stabilize the FLuc protein will give an identical read-out, making it difficult to distinguish compounds that are active against the target from those active against FLuc. In summary, the results generated here constitutes a valuable resource for the scientific community and provides insight on identifying compounds with inhibitory activity for the commonly-used reporter, firefly luciferase. References: -Almond, B., Zdanovsky, A., Zdanovskaia, M., Ma, D., Stecha, P., Paguio, A., Garvin, D., and Wood, K. (2004). Introducing the Rapid Response Reporter Vectors. Promega Notes 87, 18-22. -Fan, F., and Wood, K.V. (2007). Bioluminescent assays for high-throughput screening. Assay Drug Dev Technol 5, 127-136. -Thompson, J.F., Hayes, L.S., and Lloyd, D.B. (1991). Modulation of firefly luciferase stability and impact on studies of gene regulation. Gene 103, 171-177. -Wood, K.V. (1998). The chemistry of bioluminescent reporter assays. Promega Notes 65, 14-20. -Wood, K.V. (1995). Marker proteins for gene expression. Curr Opin Biotechnol 6, 50-58.
Reagents: 50mM Tris acetate, pH 7.5; 10mM Mg acetate; 10uM D-luciferin (Sigma #L9504); 10uM ATP; 0.01% Tween-20; 0.05% BSA; 10nM P. pyralis luciferase (Sigma #L9506) Control compounds used were two known firefly luciferase inhibitors (compounds (2) and (5) in Auld et al., 2010), and DMSO. Assay Summary: Three microliters containing firefly luciferase substrates in buffer (final concentrations: 50mM Tris acetate, pH 7.5, 10mM Mg acetate, 0.01% Tween-20, 0.05% BSA, 10uM D-luciferin, and 10uM ATP) are dispensed into each well of a Greiner white, solid-bottom 1536-well format plate using a flying reagent dispenser (FRD). […]
% is set by controls: 0 for no effect and ±100 for the full control effect.

Activity change, negative = inhibition, inactive:
CN(C)c1cccc(-c2ncc3c(n2)OCCN(Cc2ccc(F)cc2F)C3=O)c1 -18.6% [at 172 µM]
COc1ccc(F)cc1-c1ncc2c(n1)OCCN(CC1CC1)C2=O -5.25% [at 172 µM]
Cc1ccc(C(=O)Nc2ccc3ncnc(N4CCCCC4)c3c2)s1 -15%
CC(C)C(=O)N1CCCC(c2nc(-c3ccccc3)no2)CCNC(=O)CC1 (configuration not stated) -3.93%
CC(C)Oc1cccc(-c2nc(C(=O)NCc3ccc(F)cc3)cs2)c1 -8.88%
COc1ccnc(CN2CCN(C)C3(CCC(=O)N(C)CC3)C2)c1OC (configuration not stated) -0.911%
Cc1ccc(CNC(=O)c2ccc3c(c2)N(C)C2CCCCN2C3=O)cc1C (configuration not stated) -10.8%
COc1cccc(-c2nc(N3CCOCC3)cc3c2CN(CC2CC2)C3=O)c1 0.339% [at 172 µM]
O=C(c1ccc2nc(-c3ccc(F)cc3)cn2c1)N1CCSCC1 -29.8%
COc1ccc(C(=O)NCC(=O)N2CCCCCCNC(=O)CC2c2ccccc2)cn1 (configuration not stated) -9.05%
O=C(c1ccccc1C1CCNC1)N1CCC(Nc2ncccn2)CC1 (configuration not stated) 3.36%
CN(C)C[C@@H]1CN(C)C[C@H]1NC(=O)c1ccnnc1 11.1%
Cc1nn(Cc2ccccc2)c(C)c1[C@@H]1C=C[C@@H](NC(=O)NC(C)C)C1 1.19% [at 172 µM]
CCCS(=O)(=O)N1CCCC(Cn2c(C)nc3cccnc32)C1 (configuration not stated) 1.14%
Cc1nn(CCC#N)c(C)c1[C@@H]1C=C[C@@H](NS(=O)(=O)c2ccccc2)C1 7.12% [at 172 µM]
CC(=O)N1CCc2[nH]cnc2C12CCN(C(=O)C(C)Oc1ccccc1)CC2 (configuration not stated) 3.66%
CC(NC(=O)Cc1cccc(F)c1)C(=O)N1CCN(c2ccccn2)CC1 (configuration not stated) -7.86%
COc1ccc2[nH]c(C(=O)N[C@@H]3CN(S(C)(=O)=O)C[C@H]3CN(C)C)cc2c1 -2.7%
O=C(NCc1ccccc1)NC1CCc2nn(CC3CC3)c(=O)n2CC1 (configuration not stated) -2.7%
CCN(CC)CC[C@H]1CN(C(=O)c2ccc(N(C)C)cc2)CC[C@H]1CC(=O)O -2.45% [at 172 µM]
O=C(Nc1ccc(F)cc1)[C@@H]1C[C@@H](c2ccc(F)cc2)N([S+](=O)([O-])c2ccccc2)C1 -1.83%
Cc1cc(C(=O)N2CC[C@H](NC(=O)c3cnccn3)C[C@H]2C(=O)N[C@H](Cc2ccccc2)C(N)=O)n(C)n1 0.378%
Cc1cnc(CCNC(=O)c2ccco2)n1C1CCC1 -14.4%
COc1ccccc1C1CCN(Cc2cn(-c3ccccc3)nn2)CC1 1.57%
COCC1CN(C(=O)c2cc(C)n(C)n2)CC12CCNCC2 (configuration not stated) 1.59%
O=C(NCC1CN(Cc2ccccc2)CC12CN(c1ccccc1)C2)Nc1ccccc1 (configuration not stated) 2.68% [at 172 µM]
CSCc1ccc(C(=O)N[C@H]2[C@@H]3CCO[C@@H]3[C@@H]2C2CCCC2)o1 -9.79%
COCc1nc(-c2ccc(NC(=O)Cn3nc4c(cc3=O)CCCC4)cc2)n[nH]1 5.99%
C[C@@H](NC(=O)C1=C[C@@H](NC(=O)CC2(CC(=O)O)CCCC2)[C@@H](O)[C@H](O)C1)C(N)=O 0.91% [at 172 µM]
O=C(NCc1c[nH]c2ncccc12)c1ccccn1 -11% [at 172 µM]
Cc1nn2c(c1-c1ccccc1C(C)C)N(C(=O)c1cccc(C#N)c1)CCC2 5.18% [at 172 µM]
O=C(NC1CC1)c1ccc2c(c1)C1(CCN(CC3CC3)C1)CN2Cc1ccccc1 (configuration not stated) 3.95% [at 172 µM]
O=C(Cc1cccc(Cl)c1)N1CCC([C@@H]2CNC[C@H]2CO)CC1 1.45%
CCCc1noc(-c2cn(C3CCN(C(=O)c4ccc(C)s4)CC3)nn2)n1 3.81%
O=C(O)[C@@H]1CN(C(=O)NC2CCCC2)C[C@H]1c1ccccn1 0%
COc1cccc(C(=O)N2CCC(C(NC(=O)c3ccccc3C)C(=O)NCC(C)C)CC2)c1 (configuration not stated) -5.87%
COc1cc(-c2noc(-c3nc(-c4ccc5c(c4)OCO5)no3)n2)cc(OC)c1OC 4.62%

Potency, active:
O=C(NCCc1ccccc1)c1ccc2c(c1)OCCN(CCC(F)(F)F)C2 39.8 µM
c1ccc(CNC[C@H]2Cn3cc(-c4ccccc4)nc3CO2)cc1 63.1 µM
C[S+](=O)([O-])CCn1ncc2cc(OCc3cccc(-c4ccccc4)c3)ccc21 14.1 µM
Fc1ccccc1CN1CCNc2cc(Nc3cccnc3)ncc2C1 50.1 µM
CCOc1ccc(NC(=O)c2ccc3c(c2)N(C)C2CCCN2C3=O)cc1 (configuration not stated) 44.7 µM
CCn1cnnc1CC1CCN(C(=O)c2cc(-c3ccc(F)cc3)nc3ccccc23)CC1 14.1 µM
COc1ccc(-c2cn3c(n2)CO[C@@H](CNCc2ccc(F)c(F)c2)C3)cc1 35.5 µM
COCCc1noc(-c2ccc(NC(C)c3ncccc3C)nc2)n1 (configuration not stated) 31.6 µM
Cc1ccc2cc(CN3CCN(CC(N)=O)CC3)c(-c3cccs3)nc2c1 12.6 µM
Cc1ccc(C(=O)N2CCCC(c3nc(-c4ccccc4)no3)CCNC(=O)CC2)cn1 (configuration not stated) 28.2 µM
